# Measured values reported in PubChem BioAssay (NCATS).
# Records with an inconclusive call do not appear. Activity calls are given as the source filed them. Unless noted, the call rests on the fitted dose curve; in most records, active means well fitted inhibition curve with a large enough effect; inconclusive means small, poorly fitted or top-dose-only effect; inactive means flat fitted curve, though single readings scatter.
# Legend:
# [1] = qHTS drug screen for cell cycle checkpoint inhibitors in PARPi-resistant BRCA-mutant ovarian cancer cell lines. (AID 1963452; calls by dose curve); conditions: PEO1/OlaR viability, CellTiter-Glo luminescence, 96 h, stronger effect = lower value
# In short: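 PEO1, PEO4 and PEO1/OlaR ovarian cancer cells, 600 per well, exposed 96 h at 37C to a dilution series. Viability read by CellTiter-Glo luminescence, normalized to DMSO and empty wells; activity summarized as Z-AUC.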
# [2] = qHTS for identification of novel therapeutic agents for treatment of microphthalmiaassociated transcription factor (MiT) renal cell carcinoma (RCC) (AID 1963991; calls by dose curve; further: potency means the concentration at half of the fitted maximal effect); conditions: CellTiter-Glo, 48 h; for z-score: stronger effect = lower value
# In short: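 Three TFE3-fusion RCC lines (UOK109, UOK124, UOK145), 500 cells/well in complete medium, were treated with MIPE 4.0 compounds for 48 hours at 37 C. Viability was by CellTiter-Glo luminescence, normalized to DMSO (100%) and empty wells (0%); curves fitted over 11 concentrations.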
# [3] = qHTS profiling for inhibitors of Plasmodium falciparum proliferation (AID 504749); further: potency means the concentration at half of the fitted maximal effect;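 on activity, negative = inhibition: 0% = DMSO vehicle and full inhibition = artemisinin control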; on all read-outs here: nearly all actives have a fitted effect of over 60% in size; conditions: P. falciparum in erythrocytes, SYBR Green DNA, 72 h; for activity, negative = inhibition: at 28.7 µM (top of the series)
# In short: (§1)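 Three-day growth assay of blood-stage parasites in erythrocytes (0.3% parasitemia, 2.5% hematocrit) at 37 C, 5% CO2, quantified by SYBR Green DNA staining after overnight detergent lysis.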
# 3D7 = assay: as above; conditions: P. falciparum in erythrocytes, SYBR Green DNA, 72 h; series mostly up to 28.7 µM
# In short: as §1
# 7G8 = assay: as above; conditions: P. falciparum in erythrocytes, SYBR Green DNA, 72 h; series mostly up to 28.7 µM
# In short: as §1
# AS120 = assay: as above; conditions: P. falciparum in erythrocytes, SYBR Green DNA, 72 h; series mostly up to 28.7 µM
# In short: as §1
# C2A = assay: as above; conditions: P. falciparum in erythrocytes, SYBR Green DNA, 72 h; series mostly up to 28.7 µM
# In short: as §1
# AA1029 = assay: as above; conditions: P. falciparum in erythrocytes, SYBR Green DNA, 72 h; series mostly up to 28.7 µM
# In short: as §1
# ATS189 = assay: as above; conditions: P. falciparum in erythrocytes, SYBR Green DNA, 72 h; series mostly up to 28.7 µM
# In short: as §1
# ATS95 = assay: as above; conditions: P. falciparum in erythrocytes, SYBR Green DNA, 72 h; series mostly up to 28.7 µM
# In short: as §1
# [4] = TFE3-RCC UOK109 viability, measured here: UOK109 Z-AUC
# [5] = TFE3-RCC viability, measured here: UOK124 Z-AUC
# [6] = TFE3-RCC viability, measured here: UOK145 Z-AUC
structure (smiles),measurement,setting,value
O=S(=O)(F)Cc1ccccc1,Z-AUC,[1],-0.434 (inactive)
same,Z-AUC,[1]; measured here: PEO1 parental Z-AUC,-0.355
same,Z-AUC,[1]; measured here: PEO4 Z-AUC,0.278
same,z-score,[2]; [4],0.128
same,z-score,[2]; [5],-1.89
same,z-score,[2]; [6],0.531
CCCCCCCCCCCCCCCC[N+](C)(C)C,Potency,[3]; parasite line A,11.2 µM (active)
same,Potency,3D7,8.91 µM (active)
same,Potency,7G8,11.2 µM (active)
same,Potency,AS120,11.2 µM (active)
same,Potency,C2A,8.91 µM (active)
COc1ccc2c(c1)[C@]13CCCCC1C(C2)N(C)CC3 (some centres not stated),z-score,[2]; [4],-0.129
same,z-score,[2]; [5],0.851
same,z-score,[2]; [6],0.444
CN1C2CCC1CC(OC(=O)c1cc(Cl)cc(Cl)c1)C2 (configuration not stated),"activity, negative = inhibition",[3]; parasite line A,-1.17% (inactive)
same,"activity, negative = inhibition",[3]; parasite line B,5.18% (inactive)
same,Potency,3D7,inactive
same,Potency,7G8,6.31 µM (active)
same,Potency,AA1029,inactive
same,Potency,AS120,inactive
same,Potency,ATS189,inactive
same,Potency,ATS95,inactive
same,Potency,C2A,inactive
Cc1cc(O)ccc1Cl,"activity, negative = inhibition",[3]; parasite line A,4.69% (inactive)
same,"activity, negative = inhibition",[3]; parasite line B,-0.29% (inactive)
same,Potency,3D7,inactive
same,Potency,AA1029,inactive
same,Potency,AS120,inactive
same,Potency,ATS189,inactive
same,Potency,ATS95,inactive
same,Potency,C2A,inactive
CN[C@@H]1C[C@@H](c2ccc(Cl)c(Cl)c2)c2ccccc21,Potency,3D7,inactive
same,Potency,7G8,10 µM (active)
same,Potency,ATS189,inactive
same,Potency,C2A,inactive
CC(C)[C@]12O[C@@H]1[C@@H]1O[C@]13[C@]1(O[C@H]1C[C@@H]1C4=C(CC[C@@]13C)C(=O)OC4)[C@H]2O,z-score,[2]; [4],-3.4
same,z-score,[2]; [5],-3.26
same,z-score,[2]; [6],-3.53
CC1=NN=C(c2ccc(N)cc2)c2cc3c(cc2C1)OCO3,z-score,[2]; [4],0.644
same,z-score,[2]; [5],0.871
same,z-score,[2]; [6],0.714
CC(=O)OCC1=C(C(=O)O)N2C(=O)[C@@H](N)[C@@H]2SC1,z-score,[2]; [4],-1.76
same,z-score,[2]; [5],0.735
same,z-score,[2]; [6],1.3
same,Potency,3D7,inactive
same,Potency,7G8,inactive
CC(C)N(CCNC(=O)CN1CCCC1=O)C(C)C,z-score,[2]; [4],0.955
same,z-score,[2]; [5],0.437
same,z-score,[2]; [6],0.681
CC(=CCCC1=CCC(C2=CC(=O)OC2O)OC1O)CCC1=C(C)CCCC1(C)C (configuration not stated),z-score,[2]; [4],0.667
same,z-score,[2]; [5],0.534
same,z-score,[2]; [6],-0.0671
CCCCc1ccc(C(=O)O)nc1,"activity, negative = inhibition",[3]; parasite line A,0.211% (inactive)
same,"activity, negative = inhibition",[3]; parasite line B,1.46% (inactive)
same,Potency,3D7,inactive
same,Potency,7G8,inactive
same,Potency,AA1029,inactive
same,Potency,AS120,inactive
same,Potency,ATS189,inactive
same,Potency,ATS95,inactive
same,Potency,C2A,inactive
CC[C@@H]1[C@@H](C)O[C@@](O)([C@@H](C)[C@H](O)[C@H](C)[C@H]2OC(=O)C=CC=C[C@@H](C)[C@@H]([C@@H](C)[C@@H](O)[C@H](C)[C@@]3(O)C[C@H](O[C@H]4C[C@H](O)[C@H](O)[C@H](C)O4)[C@H](CC)[C@@H](C)O3)OC(=O)C=CC=C[C@@H]2C)C[C@H]1O[C@H]1C[C@H](O)[C@H](O)[C@H](C)O1,Potency,[2]; TFE3-RCC UOK109 viability,1.05 µM (active)
same,z-score,[2]; [4],-1.85
same,z-score,[2]; [5],-2.49
same,z-score,[2]; [6],-1.57
CC[N+]1(CCOC(=O)C(O)(c2ccccc2)c2ccccc2)CCCCC1,"activity, negative = inhibition",[3]; parasite line A,-23.7% (inactive)
same,"activity, negative = inhibition",[3]; parasite line B,-20.1% (inactive)
same,Potency,3D7,inactive
same,Potency,AS120,inactive
same,Potency,ATS189,inactive
same,Potency,ATS95,inactive
same,Potency,C2A,inactive
